This is an account of results in PubChem BioAssay.

A number with no mark means an inactive call.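 How the source made its calls, unless noted: active means viability at or below 10% of carrier control in both of two separate runs; inconclusive means viability at or below 10% in only one of the two runs; inactive means the rest.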

Receptor tyrosine-protein kinase erbB-2 (Homo sapiens), sequence (P04626 whole entry, looked up): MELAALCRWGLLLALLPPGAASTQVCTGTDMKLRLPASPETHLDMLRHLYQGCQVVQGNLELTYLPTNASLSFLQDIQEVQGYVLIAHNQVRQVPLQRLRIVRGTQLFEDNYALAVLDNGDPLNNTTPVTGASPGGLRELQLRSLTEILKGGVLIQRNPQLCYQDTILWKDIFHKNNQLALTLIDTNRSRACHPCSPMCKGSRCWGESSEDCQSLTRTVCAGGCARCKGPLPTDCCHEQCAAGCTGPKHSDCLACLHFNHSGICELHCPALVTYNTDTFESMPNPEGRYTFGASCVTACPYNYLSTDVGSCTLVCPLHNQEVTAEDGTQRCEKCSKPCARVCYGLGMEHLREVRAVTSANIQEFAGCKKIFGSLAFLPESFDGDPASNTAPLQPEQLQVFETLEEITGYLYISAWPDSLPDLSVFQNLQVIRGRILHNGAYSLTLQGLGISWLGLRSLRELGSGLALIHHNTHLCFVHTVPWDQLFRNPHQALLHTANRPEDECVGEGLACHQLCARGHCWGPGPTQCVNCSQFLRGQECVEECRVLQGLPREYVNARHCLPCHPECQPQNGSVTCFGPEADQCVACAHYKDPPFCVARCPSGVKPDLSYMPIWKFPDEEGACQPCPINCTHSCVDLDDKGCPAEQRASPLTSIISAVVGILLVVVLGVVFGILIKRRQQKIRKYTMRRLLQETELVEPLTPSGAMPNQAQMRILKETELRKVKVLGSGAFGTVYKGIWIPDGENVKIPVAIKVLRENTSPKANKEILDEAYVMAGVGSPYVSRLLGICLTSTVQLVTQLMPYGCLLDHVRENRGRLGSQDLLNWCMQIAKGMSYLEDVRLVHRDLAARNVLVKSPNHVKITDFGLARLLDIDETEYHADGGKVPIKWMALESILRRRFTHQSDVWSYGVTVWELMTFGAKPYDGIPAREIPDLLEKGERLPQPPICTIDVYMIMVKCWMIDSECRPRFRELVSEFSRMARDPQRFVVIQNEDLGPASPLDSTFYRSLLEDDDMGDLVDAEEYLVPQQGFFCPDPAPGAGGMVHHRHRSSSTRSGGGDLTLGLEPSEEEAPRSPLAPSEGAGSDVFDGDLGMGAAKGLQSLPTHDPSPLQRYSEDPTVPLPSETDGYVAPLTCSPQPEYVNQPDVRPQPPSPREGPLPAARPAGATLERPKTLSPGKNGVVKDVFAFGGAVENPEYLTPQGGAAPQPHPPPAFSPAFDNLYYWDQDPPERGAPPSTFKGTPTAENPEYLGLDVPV

One assay concerns the target Receptor tyrosine-protein kinase erbB-2 (Homo sapiens) (UniProt P04626). Put plainly: Her2 expression decrease, cell viability multiplex – SKBR3 breast tumor cells, AlphaScreen, ATP viability, primary screen (AID 461;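 active means Her2 level under about 52% in both replicate screens, with viability over 70% of control, limit read from the data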;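 further: lower value means less Her2 protein in the cells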). Conditions: 18-24 h, at 10 µM, hits give low values.
`C=CCSc1nnc(-c2ccccc2NC(C)=O)c(=O)[nH]1`: the Her2 level was 105%.
As for `CNC(=O)CSc1nnc(-c2cccc(S(=O)(=O)N3CCOCC3)c2)n1-c1ccc(F)cc1`, the Her2 level is 95%.
Still for that read-out and setting: next, `O=C(NCc1ccccc1)C1CCN(S(=O)(=O)N2CCCCCC2)CC1`: 106%; `CC(C(=O)N1CCc2ccccc21)N1CCc2ccccc2C1` (stereo not drawn): 79%.
On to `CCCNC(=O)c1ccccc1C(=O)NCCC`, for which the Her2 level was 88.5%.
The same measure, in the same setting: to `CCCC(C)c1nnc(NC(=O)C2CCCO2)s1` (stereo not drawn) belongs 91%; to `CCN(CC)S(=O)(=O)c1cccc2c(N(C)C)cccc12`, 112%; to `O=C1CC(C2CCCO2)C(=O)N1Cc1ccccc1` (stereo not drawn), 94%.
With `O=c1[nH]c(SCc2cc(=O)n3ccccc3n2)nc2c1CCC2`, the Her2 level was 83.5%.
Same read-out and setting: to `COC(=O)c1cc2oc(C)cc2n1CC(=O)N(C)c1ccccc1` belongs 92.5%; to `Cc1cc(NC(=O)Cn2cnc3c2c(=O)n(C)c(=O)n3C)n(-c2ccccc2)n1`, 93%.
Take `CCc1nnc(NC(=O)c2cc3c(s2)CCCCC3)s1`: the Her2 level is 108%.
As to `Cc1ccc(-c2ccc(=O)n(CCC(=O)NCc3ccccn3)n2)cc1`, the Her2 level is 84%.
With `CCC(=O)N1CCc2cc(S(=O)(=O)CCC(=O)Nc3c(C)n(C)n(-c4ccccc4)c3=O)ccc21`, the Her2 level is 104%.
The same measure, in the same setting: to `CC(=O)N1CCc2cc(S(=O)(=O)NCCC3=CCCCC3)ccc21` belongs 85%; to `COc1cccc(-n2nc(C(=O)Nc3ccc4c(c3)OCO4)c3ccccc3c2=O)c1`, 80.5%; to `COCCCNS(=O)(=O)c1ccc2c(c1)CCN2C(C)=O`, 99%.
Turning to `Cc1ccc(S(=O)(=O)N2CCC(C(=O)NCCN3CCCCCC3)CC2)cc1`, the Her2 level is 93.5%.
On the same count and under the same terms, to `CCN(CC)c1ccc(-c2nn3c(-c4cccnc4)nnc3s2)cc1` belongs 64%; to `Cc1cccc(-c2c3c(=O)n(C)c(=O)n(C)c3cn2-c2ccc(O)cc2)c1`, 80%.
On the same count and under the same terms, next, `CCOC(=O)c1[nH]c2ccc(OC)cc2c1NC(=O)CCN1CCC(C)CC1`: 94.5%; `CCS(=O)(=O)N1CCCC(C(=O)NCc2ccccc2Cl)C1` (stereo not drawn): 110%.
The same measure, in the same setting: to `Cc1ccc(N2CC(C)Cn3c2nc2c3c(=O)n(CC(=O)OCc3ccccc3)c(=O)n2C)cc1C` (stereo not drawn) belongs 99.5%.

Tested on in a further assay: not listed separately
Put plainly: reduced viability of SK-BR-3 breast cancer cells – cell-based, 24 h, human, pilot screen (AID 572).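 Further: compound exposure lasted between 18 and 24 h rather than exactly 24 h; 100% = carrier-treated control wells.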 As to conditions: SK-BR-3 viability, CellTiter-Glo luminescence, at 10 µM, hits give low values.
In the case of `CC1Cc2nc(SCC(=O)Nc3ccc(F)cc3F)n(C)c(=O)c2S1` (stereo not drawn), the viability (usually a read-out of living cells in per cent, often relative to untreated cells) is 90%.
The same measure, in the same setting: next, `COC(=O)CCn1nnc(-c2cccs2)n1`: 99.5%; `CCN(C#N)c1nc(NC(C)C)nc(NC(C)C)n1`: 96.5%; `COc1ccccc1C(=O)Nc1ccc(S(=O)(=O)N2CCCC2)cc1`: 95.5%.
Consider `COC(=O)c1[nH]c2ccccc2c1NC(=O)CN1CCC(C(N)=O)(N2CCCCC2)CC1`, for which the viability was 96%.
On to `CC(O)c1c(OCc2ccccc2)ncnc1OCc1ccccc1` (stereo not drawn), for which the viability is 83.5%.
The same measure, in the same setting: next, `Cc1c(C(=O)OC(C)C)[nH]c2c1C(=O)CCC2`: 96.5%.
On the same count and under the same terms, to `CC(C)CNC(=O)C1C2C=CC(C2)C1C(=O)O` (stereo not drawn) belongs 96%.
Still for that read-out and setting: next, `COc1cccc(Cn2c(Oc3ccccc3)nc3c2c(=O)n(C)c(=O)n3C)c1`: 100%.
Consider `CC(C)(C)NC(=O)Cn1nnc(-c2cccs2)n1`, for which the viability is 94%.
Turning to `COc1cc(CN2CCN(C(=O)CC(C)C)CC2)cc(OC)c1O`, the viability is 114%.
For the compound `CCn1c(C)nc2cc(C(=O)OCCC(F)(F)F)ccc21`, the viability is 100%.
For `CCn1c(CC(=O)Nc2cccc(OC)c2)nnc1SCC(=O)Nc1nccs1`, the viability is 98%.
Regarding `CCOc1cc(NC(=O)c2ccco2)c(OCC)cc1NC(=O)CCC(=O)NCc1cccnc1`, the viability is 95.5%.
For `CCN(CC)c1ccc(CNc2ccc(Br)cn2)cc1`, the viability was 108%.
On the same count and under the same terms, to `CCOc1ccccc1C(=O)NCCC(=O)O` belongs 95%.
Same read-out and setting: next, `Cc1ccc(-c2csc3nnc(SCC(=O)NCc4ccco4)n23)cc1`: 88.5%.
On the same count and under the same terms, next, `C=CCSc1nnc(-c2ccccc2NC(C)=O)c(=O)[nH]1`: 106%.
Turning to `CNC(=O)CSc1nnc(-c2cccc(S(=O)(=O)N3CCOCC3)c2)n1-c1ccc(F)cc1`, the viability is 78.5%.
The same measure, in the same setting: to `O=C(NCc1ccccc1)C1CCN(S(=O)(=O)N2CCCCCC2)CC1` belongs 85%.
Still for that read-out and setting: to `CC(C(=O)N1CCc2ccccc21)N1CCc2ccccc2C1` (stereo not drawn) belongs 82%; to `CCCNC(=O)c1ccccc1C(=O)NCCC`, 93.5%; to `CCCC(C)c1nnc(NC(=O)C2CCCO2)s1` (stereo not drawn), 126%.
On the same count and under the same terms, to `CCN(CC)S(=O)(=O)c1cccc2c(N(C)C)cccc12` belongs 99.5%; to `O=C1CC(C2CCCO2)C(=O)N1Cc1ccccc1` (stereo not drawn), 98%.
Consider `O=c1[nH]c(SCc2cc(=O)n3ccccc3n2)nc2c1CCC2`, for which the viability is 101%.
Same read-out and setting: to `COC(=O)c1cc2oc(C)cc2n1CC(=O)N(C)c1ccccc1` belongs 93%; to `Cc1cc(NC(=O)Cn2cnc3c2c(=O)n(C)c(=O)n3C)n(-c2ccccc2)n1`, 116%; to `CCc1nnc(NC(=O)c2cc3c(s2)CCCCC3)s1`, 92.5%.
The same measure, in the same setting: to `Cc1ccc(-c2ccc(=O)n(CCC(=O)NCc3ccccn3)n2)cc1` belongs 94.5%; to `CCC(=O)N1CCc2cc(S(=O)(=O)CCC(=O)Nc3c(C)n(C)n(-c4ccccc4)c3=O)ccc21`, 96%.
For the compound `CC(=O)N1CCc2cc(S(=O)(=O)NCCC3=CCCCC3)ccc21`, the viability was 108%.
Same read-out and setting: next, `COc1cccc(-n2nc(C(=O)Nc3ccc4c(c3)OCO4)c3ccccc3c2=O)c1`: 109%; `COCCCNS(=O)(=O)c1ccc2c(c1)CCN2C(C)=O`: 97%.
On the same count and under the same terms, to `Cc1ccc(S(=O)(=O)N2CCC(C(=O)NCCN3CCCCCC3)CC2)cc1` belongs 91%.
Consider `CCN(CC)c1ccc(-c2nn3c(-c4cccnc4)nnc3s2)cc1`, for which the viability is 91.5%.
Consider `Cc1cccc(-c2c3c(=O)n(C)c(=O)n(C)c3cn2-c2ccc(O)cc2)c1`, for which the viability is 102%.
Same read-out and setting: to `CCOC(=O)c1[nH]c2ccc(OC)cc2c1NC(=O)CCN1CCC(C)CC1` belongs 101%; to `CCS(=O)(=O)N1CCCC(C(=O)NCc2ccccc2Cl)C1` (stereo not drawn), 90%.
Still for that read-out and setting: next, `Cc1ccc(N2CC(C)Cn3c2nc2c3c(=O)n(CC(=O)OCc3ccccc3)c(=O)n2C)cc1C` (stereo not drawn): 86.5%.
